Several values for one entry are separate records, joined by “and”; a condition that tells them apart may be missing. Equal values may be shown once. Inconclusive results are not listed. A call without a number means that no potency is given here. Activity calls are given as the source filed them. Unless noted, calls come from the whole dose curve.

One test can be described thus: qHTS assay for cell viability of HEK293 cells (AID 743288; active = well fitted cell-killing curve with a large enough effect; note: nearly all actives have a fitted effect of over 50% in size). The note with it: ATP luminescence (CellTiter-Glo), 18 h, stronger effect = lower value. The method in brief: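 Parental HEK293 cells were seeded at 2,000 cells/well, rested at least 5 h at 37 C, then exposed to compounds in DMSO for 18 h at 37 C. Viability was read as ATP-dependent luciferase luminescence after 30 min at room temperature.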
On the technique in general: Quantitative high-throughput screening tests each substance at several concentrations.
Turning to `O=C(O)CCCc1ccc(N(CCCl)CCCl)cc1`, the max response was -9.24% (inactive) and -11.4% (inactive). Consider `C[C@]1(O)CC[C@H]2[C@@H]3CCC4=CC(=O)CC[C@]4(C)[C@@]3(F)[C@@H](O)C[C@@]21C`, for which the max response was -0.591% (inactive). On to `CN1C[C@H](C(=O)N[C@]2(C)O[C@@]3(O)[C@@H]4CCCN4C(=O)[C@H](Cc4ccccc4)N3C2=O)C=C2c3cccc4[nH]cc(c34)C[C@H]21`, for which the max response was -13.1% (inactive) and -12.3% (inactive).

With `COC(=O)C(c1ccccc1)C1CCCCN1` (configuration not stated), the max response is -2.58% (inactive) and -3.35% (inactive).

Another test in a line: qHTS assay for cell viability of the p53RE-bla HCT-116 cell line (AID 743292; active = well fitted cell-killing curve with a large enough effect; note: nearly all actives have a fitted effect of over 55% in size). The note with it: p53RE-bla HCT-116 viability, ATP luminescence, 16 h; series mostly up to 95 µM; activity change, negative = cytotoxicity: at the top concentration. The method in brief: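 In this qHTS counter-screen, metabolically competent p53RE-bla HCT-116 cells were counted via their ATP content. Compounds were applied for 16 h at 37 C and luciferase-coupled luminescence was measured.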
For `O=C(O)CCCc1ccc(N(CCCl)CCCl)cc1`, the Potency result is “inactive”.

As for `C[C@]1(O)CC[C@H]2[C@@H]3CCC4=CC(=O)CC[C@]4(C)[C@@]3(F)[C@@H](O)C[C@@]21C`, the “activity change, negative = cytotoxicity” value is 8.63% (inactive). As for `CN1C[C@H](C(=O)N[C@]2(C)O[C@@]3(O)[C@@H]4CCCN4C(=O)[C@H](Cc4ccccc4)N3C2=O)C=C2c3cccc4[nH]cc(c34)C[C@H]21`, the Potency result is “inactive”.

For the compound `COC(=O)C(c1ccccc1)C1CCCCN1` (configuration not stated), the Potency result was “inactive”.

Another test can be described thus: qHTS profiling of the MIPE4 collection as inhibitors of Plasmodium falciparum (3D7) proliferation (AID 743344; call rule not given here). The note with it: P. falciparum 3D7 in erythrocytes, SYBR Green DNA fluorescence, 72 h; at 28.5 µM (top of the series) unless noted. The method in brief:
(§1)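 Erythrocytes infected with P. falciparum (0.3% parasitemia, 2.5% hematocrit) incubated with compounds 72 h at 37 C, 5% CO2. Lysis with saponin/Triton buffer containing SYBR Green I, overnight at room temperature in the dark; DNA fluorescence (485/535 nm) normalised to 0.29 uM artemisinin and DMSO.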
`O=C(O)CCCc1ccc(N(CCCl)CCCl)cc1` returned a parasite growth, % of DMSO control of 70.9%. As for `COCCCOc1ccnc(CS(=O)c2nc3ccccc3[nH]2)c1C` (configuration not stated), the parasite growth, % of DMSO control was 78.8%. Still for that read-out and setting: the same measure for `CC(NC(C)(C)C)C(=O)c1cccc(Cl)c1` (configuration not stated): 26.6%.

Turning to `CC(C)N(CCC(C(N)=O)(c1ccccc1)c1ccccn1)C(C)C` (configuration not stated), the parasite growth, % of DMSO control is 105%.

Another test in a line: qHTS profiling of the MIPE4 collection as inhibitors of Plasmodium falciparum (DD2) proliferation (AID 743345; call rule not given here). The note with it: P. falciparum Dd2 in erythrocytes, SYBR Green DNA, 72 h; at 28.5 µM (top of the series) unless noted. The method in brief: as §1
As for `CCC1(C)CC(=O)NC1=O` (configuration not stated), the parasite growth remaining, % of DMSO control (lower = more inhibition) amounted to 111%. As to `O=C(O)CCCc1ccc(N(CCCl)CCCl)cc1`, the parasite growth remaining, % of DMSO control (lower = more inhibition) amounted to 82.7%.

With `COCCCOc1ccnc(CS(=O)c2nc3ccccc3[nH]2)c1C` (configuration not stated), the parasite growth remaining, % of DMSO control (lower = more inhibition) was 74.1%.

With `CC(NC(C)(C)C)C(=O)c1cccc(Cl)c1` (configuration not stated), the parasite growth remaining, % of DMSO control (lower = more inhibition) came out at 55.9%. On to `CC(C)N(CCC(C(N)=O)(c1ccccc1)c1ccccn1)C(C)C` (configuration not stated), for which the parasite growth remaining, % of DMSO control (lower = more inhibition) worked out at 100%.

The nature of a further test: qHTS profiling of the MIPE4 collection as inhibitors of Plasmodium falciparum (DD2) proliferation (Rep 2) (AID 743346; call rule not given here). The note with it: P. falciparum Dd2 in erythrocytes, SYBR Green DNA, 72 h; at 28.5 µM (top of the series) unless noted. The method in brief: as §1
Regarding `CCC1(C)CC(=O)NC1=O` (configuration not stated), the parasite growth, % of control (lower = inhibition) amounted to 96.3%.

In turn, `O=C(O)CCCc1ccc(N(CCCl)CCCl)cc1` returned a parasite growth, % of control (lower = inhibition) of 81.2%. Still for that read-out and setting: with `COCCCOc1ccnc(CS(=O)c2nc3ccccc3[nH]2)c1C` (configuration not stated) the figure was 63.9%; with `CC(NC(C)(C)C)C(=O)c1cccc(Cl)c1` (configuration not stated), 31%; with `CC(C)N(CCC(C(N)=O)(c1ccccc1)c1ccccn1)C(C)C` (configuration not stated), 42.5%.

Experiment in the next test: not given
The note with it: Ebola virus entry assay, blue channel fluorescence.
In the case of `C#CCN[C@@H]1CCc2ccccc21`, the compound was called inactive. In the case of `CCc1cc(C(N)=S)ccn1`, the result was inactive. Same read-out and setting: with `C=CCN1C[C@H](C(=O)N(CCCN(C)C)C(=O)NCC)C[C@@H]2c3cccc4[nH]cc(c34)C[C@H]21` the entry was “inactive”. With `CCC1(C)CC(=O)NC1=O` (configuration not stated), the outcome was inactive.

As for `Clc1ccc2nsnc2c1NC1=NCCN1`, the call was inactive. With `Nc1ccn([C@@H]2O[C@H](CO)[C@@H](O)C2O)c(=O)n1` (some centres not stated), the call was inactive. On to `C=CCC1([C@H](C)CCC)C(=O)NC(=O)NC1=O`, for which the compound was called inactive.

Consider `NCCCCCC(=O)O`, for which the result was inactive.

As to `O=C(O)CCCc1ccc(N(CCCl)CCCl)cc1`, the call was inactive. Regarding `COCCCOc1ccnc(CS(=O)c2nc3ccccc3[nH]2)c1C` (configuration not stated), the compound was classed as inactive. Turning to `Nc1ncn([C@H]2C[C@H](O)[C@@H](CO)O2)c(=O)n1`, the result was inactive.

With `OCCOCCN1CCN(C2=Nc3ccccc3Sc3ccccc32)CC1`, the result was inactive. As to `NS(=O)(=O)c1cc2c(cc1C(F)(F)F)NC(Cc1ccccc1)NS2(=O)=O` (configuration not stated), the compound was called inactive. Regarding `CC(NC(C)(C)C)C(=O)c1cccc(Cl)c1` (configuration not stated), the result was inactive. Turning to `CN=C(NC#N)NCCSCc1nc[nH]c1C`, the result was inactive. Still for that read-out and setting: the same measure for `C[C@](N)(Cc1ccc(O)cc1)C(=O)O`: “inactive”. Still for that read-out and setting: with `CN1C(C(=O)Nc2ccccn2)=C(O)c2ccccc2S1(=O)=O` the entry was “inactive”; with `CO[C@H]1C=CO[C@@]2(C)Oc3c(C)c(O)c4c(O)c(c(/C=N/N5CCN(C6CCCC6)CC5)c(O)c4c3C2=O)NC(=O)/C(C)=C\C=C[C@H](C)[C@H](O)[C@@H](C)[C@@H](O)[C@@H](C)[C@H](OC(C)=O)[C@@H]1C`, “inactive”; with `Cc1nnc(SCC2=C(C(=O)O)N3C(=O)[C@@H](NC(=O)Cn4cnnn4)[C@H]3SC2)s1`, “inactive”.

`O=C1CN(/N=C/c2ccc([N+](=O)[O-])o2)C(=O)N1`: the compound was called inactive. On to `Nc1ccc(S(=O)(=O)c2ccc(N)cc2)cc1`, for which the compound was classed as inactive. As for `NS(=O)(=O)c1cc(Cl)c(Cl)c(S(N)(=O)=O)c1`, the outcome was inactive. For the compound `C=C[C@H]1CN2CC[C@H]1C[C@H]2[C@H](O)c1ccnc2ccc(OC)cc12`, the call was inactive. In the case of `NCC[C@H](O)C(=O)N[C@@H]1C[C@H](N)[C@@H](O[C@H]2O[C@H](CN)[C@@H](O)[C@H](O)[C@@H]2O)[C@H](O)[C@@H]1O[C@H]1O[C@H](CO)[C@@H](O)[C@H](N)[C@@H]1O`, the compound was called inactive. As to `CCn1cc(C(=O)O)c(=O)c2cc(F)c(N3CCNC(C)C3)c(F)c21` (configuration not stated), the compound was called inactive.

Source of the values: PubChem BioAssay (NCATS).
